Screening results deposited in PubChem by several laboratories.
This is a sample that favours compounds with a hit; in the whole collection about 1.9% have one here.
Vif imaging – HIV Vif self-association inhibitors, primary screen, imaging, HEK293T, single point; HEK293T cells, Vif self-association by quenched fluorescence, 24 h; inhibition, % at 7.49 µM; 340,000 compounds, 0.35% hits; in the data active = inhibition above about 50%, passing the limit was not always enough; inconclusive = no clear call, values can overlap the other calls; inactive = below about 31%
GSIS activator – GLuc luminescence reporter in INS-1E cells, primary screen for activators of glucose-dependent secretion of insulin. INS-1E GLuc reporter insulin secretion, 2-3 h. activation, % at 16.6 µM. 370,000 compounds, 0.61% hits. AID 743287, 2014;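 active = lowest replicate activation of at least 40%, so every replicate reaches that level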;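 note: 0% = median of neutral control wells and 100% = median of IBMX positive control wells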
dFosB act-1 – activators of delta FosB homodimer, primary screen, biochemical, fluorescence polarization, TAMRA-CDK5 oligo, single point. Protein FosB (Mus musculus), P13346. purified delta FosB; percent of positive-control signal above neutral wells. activation, % at 25 µM. 340,000 compounds, 0.99% hits. AID 493131, 2011;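 active = mean activation above about 17%, with every replicate also reaching it, limit read from the data, passing the limit was not always enough; inconclusive = only one of the two conditions met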
A1 inh – caspase 3/7 activation in MEF A1-2A-BIM cells, primary screen, A1 inhibitor project, cell-based, luminescence, HTS | Caspase-Glo 3/7 luminescence, 3 h; percent of clofoctol response, vehicle zero | caspase activation, % (test concentration not listed) | 330,000 compounds, 0.066% hits | AID 2462, 2010;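 active = over half of replicate activation scores above 10%, or exactly half above 10 with the replicate mean above 10; inconclusive = replicate mean below 10 yet half the replicates above 10; inactive = over half of replicates below 10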
Neddylation inh – inhibitors of cullin neddylation, primary screen, biochemical, TR-FRET, uHTS, NAE and Ubc12. AID 651699, 2012. inhibition, % at 25 µM. NEDD8-conjugating enzyme Ubc12 (Homo sapiens) + NEDD8-activating enzyme E1 regulatory …. 360,000 compounds, 0.58% hits; in the data active = inhibition above about 36%
Target sequence (P61081 whole entry, looked up): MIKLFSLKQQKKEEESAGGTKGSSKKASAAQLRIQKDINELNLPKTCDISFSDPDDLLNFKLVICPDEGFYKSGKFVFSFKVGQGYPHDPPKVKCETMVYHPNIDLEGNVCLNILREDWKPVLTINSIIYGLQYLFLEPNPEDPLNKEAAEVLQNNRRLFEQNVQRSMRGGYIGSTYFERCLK
Target sequence (Q13564 whole entry, looked up): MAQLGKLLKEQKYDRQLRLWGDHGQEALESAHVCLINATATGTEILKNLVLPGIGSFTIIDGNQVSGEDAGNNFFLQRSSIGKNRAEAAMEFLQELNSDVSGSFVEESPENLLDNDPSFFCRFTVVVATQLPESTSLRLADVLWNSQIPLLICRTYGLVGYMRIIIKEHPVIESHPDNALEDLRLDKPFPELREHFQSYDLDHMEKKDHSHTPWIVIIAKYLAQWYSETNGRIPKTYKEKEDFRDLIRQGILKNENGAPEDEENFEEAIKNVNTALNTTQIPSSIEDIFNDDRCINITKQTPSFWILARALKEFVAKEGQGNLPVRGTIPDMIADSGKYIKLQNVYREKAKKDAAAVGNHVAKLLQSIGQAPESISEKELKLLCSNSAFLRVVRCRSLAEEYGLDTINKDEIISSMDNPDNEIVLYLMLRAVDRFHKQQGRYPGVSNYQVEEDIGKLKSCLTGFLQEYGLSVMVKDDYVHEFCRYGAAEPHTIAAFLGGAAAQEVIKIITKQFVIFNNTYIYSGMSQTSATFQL
dFosB act-2 – activators of mouse delta FosB DNA binding, confirmation, biochemical, fluorescence polarization, TAMRA-CDK5 oligo, cherry-picked samples. shares compounds with dFosB act-1. 2,400 tested, under 10 active. purified delta FosB; normalised: neutral wells 0, positive control 100. AID 588690, 2011. activation, % at 24.9 µM;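 active = highest replicate activation at or above 34% and every replicate reaching that threshold; inconclusive = meets only one of the two criteria; inactive = meets neither criterion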;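 note: higher polarization means more probe DNA bound by delta FosB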
* hit, by the source's call; ? = inconclusive; nt = no result given.

SMILES	Vif imaging	GSIS activator	dFosB act-1	A1 inh	Neddylation inh	dFosB act-2
COc1ccccc1C(=O)Nc1ccc2c(c1)C(=O)N(C)C[C@H](OC)[C@@H](C)CN(C)[C@@H](C)CO2	nt	1.6	nt	nt	nt	nt
COc1ccc(Nc2nc(C)nc3c2oc2ccccc23)cc1	-1.0	1.9	-5.6	-0.2	nt	nt
C/C=C/c1ccc([C@H]2[C@@H](CO)N(C(=O)C3CCCCC3)C23CN(C(=O)NC(C)C)C3)cc1	nt	-29.8	nt	nt	nt	nt
COc1ccccc1NC(=O)Nc1nnc(CC(=O)Nc2ccccc2)s1	nt	12.3	nt	-0.2	nt	nt
CC(C)CN(C(=O)COC(=O)CSc1ccccc1)c1c(N)n(Cc2ccccc2)c(=O)[nH]c1=O	50.3*	28.5	29.4*	1.5	-6.4	0.7
Cc1cc(-c2csc(N)n2)c(C)n1-c1ccc(Cl)c(Cl)c1	nt	2.5	-0.9	0.2	-11.5	nt
CCc1cc2ccc(OC)cc2nc1SCC(=O)Nc1cc(C)on1	3.7	48.4*	110.8*	-0.6	-263.1	0.5
Nc1nccc(-c2cc(-c3ccc(Cl)cc3Cl)no2)n1	-2.6	0.4	93.1*	-6.5	10.5	-15.4
O=C(c1ccccc1)N1C[C@@H]2[C@H](c3ccccc31)[C@H](CO)N2Cc1ccccn1	nt	-2.8	nt	nt	nt	nt
O=c1c2ccccc2[nH]c(=S)n1Cc1ccc2c(c1)OCO2	5.7	1.8	21.2*	0.8	-42.2	4.2
Cc1cc(C)cc(NC(=O)Cn2nnc(C(=O)NCc3ccco3)c2N)c1	-2.3	14.5	31.5*	0.7	-0.8	6.9
Cc1ccc(S(=O)(=O)Nc2c(NC3CCCCC3)c3ccccc3oc2=O)cc1C	1.6	-44.9	7.7	-0.1	40.8*	nt
NC(=S)N/N=C/c1coc2cc(Br)ccc2c1=O	-15.8	nt	24.3*	1.0	2.1	-0.2
CO[C@@H]1CN(C)C(=O)c2ccc(NC(=O)Nc3ccccc3F)cc2OC[C@@H](C)N(S(=O)(=O)CC(F)(F)F)C[C@H]1C	nt	-16.9	nt	nt	nt	nt
COc1ccccc1/C=N/NC(=O)c1cccc2ccccc12	-3.3	4.5	37.1*	1.0	-6.4	2.3
O=C(C[C@@H]1CC[C@H]2[C@@H](COC[C@H](O)CN2C(=O)Nc2ccccc2)O1)NCCCN1CCOCC1	nt	14.0	nt	nt	nt	nt
O=C(CC(NC(=O)C(F)(F)F)c1ccccc1)Nc1nnc(CCc2ccccc2)s1 (stereo not drawn)	2.4	-11.9	19.0*	-0.1	17.4	4.5
C=CCn1c(=S)[nH]c2cc(-c3ccccc3)sc2c1=O	-1.7	-2.2	40.3*	-1.1	-26.4	1.9
CN(c1ccccc1)c1nc(N)c([N+](=O)[O-])c(N2CCCC2)n1	-5.3	-11.2	3.5	0.6	-5.2	nt
Cc1ccc(-c2cc3c(N=O)c4ccccc4c-3n[nH]2)cc1	-4.1	8.7	32.0*	-7.7	0.5	1.7
Cc1ccc(NC(=O)c2ccccc2)cc1	9.4	20.6	-2.0	-5.1	5.4	nt
COc1ccc(/C=N/NC(=O)c2[nH]nc3c2CCc2ccccc2-3)cc1OC	7.2	1.1	88.1*	0.3	25.9	3.0
C[C@@H]1CCCCO[C@H](CN(C)C(=O)Nc2ccc(F)cc2)[C@@H](C)CN([C@@H](C)CO)C(=O)c2cc(NC(=O)NC3CCCCC3)ccc2O1	nt	-6.7	nt	nt	nt	nt
Cc1ccc(S(=O)(=O)Nc2ccc3c(c2)C(=O)N([C@@H](C)CO)C[C@H](C)[C@@H](CN(C)C(=O)Nc2c(C)noc2C)OCCCC[C@H](C)O3)cc1	nt	-7.2	nt	nt	nt	nt
O=C(Cn1cnc2c(nnn2-c2ccccc2)c1=O)NCc1ccc(F)cc1	nt	-3.7	19.1*	-0.3	-4.6	4.5
SMILES	Vif imaging	GSIS activator	dFosB act-1	A1 inh	Neddylation inh	dFosB act-2
COc1ccc(Br)cc1CNC(=O)CCc1nc(-c2ccc(C)cc2)no1	0.7	-18.2	20.6*	0.4	-8.1	-0.2
CN(C(=O)COC(=O)/C=C/c1ccc2ccccc2n1)c1c(N)n(Cc2ccccc2)c(=O)[nH]c1=O	0.0	-3.3	23.4*	0.8	-18.4	4.7
COc1cc(/C=N/NC(=O)c2cccnc2)ccc1OCC(=O)Nc1ccccc1Cl	1.4	0.3	116.5*	0.1	nt	-0.4
COc1ccc(NC(=O)N(C)C[C@@H]2Oc3c(NS(=O)(=O)c4ccccc4)cccc3C(=O)N([C@@H](C)CO)C[C@H]2C)cc1	nt	3.6	nt	nt	nt	nt
C=CCn1c(SCC(=O)N2CCN(c3ccccc3)CC2)nc2c([nH]c3ccccc32)c1=O	-10.6	4.5	-0.3	-0.3	-4.8	nt
O=C(Nc1cc(Br)ccc1O)c1cc(-c2ccc3c(c2)OCO3)on1	20.6	1.7	76.6*	-2.7	7.7	1.0
c1ccc(Nc2nc(NCc3ccco3)c3ccccc3n2)cc1	1.2	-17.0	?	-0.9	nt	nt
Cc1ccc(NS(=O)(=O)c2cccc(C(=O)NC3CCN(Cc4ccccc4)CC3)c2)cc1	-3.6	-20.6	-2.6	nt	-2.6	nt
O=C(CN1C(=O)C2CC=CCC2C1=O)Nc1nnc(SCc2c(Cl)cccc2Cl)s1 (stereo not drawn)	23.9	nt	38.8*	0.4	-6.4	-6.3
CC(C)CN(C(=O)CSc1nnnn1-c1ccccc1)c1c(N)n(CC(C)C)c(=O)[nH]c1=O	-9.6	13.0	38.4*	-0.4	10.5	3.1
COc1cc(/C=N/NC(=O)c2ccncc2)ccc1OCC(=O)Nc1ccccc1	-17.1	-0.7	-8.6	0.2	-14.3	nt
C[C@@H]1CCCCO[C@@H](CN(C)C(=O)CCC(F)(F)F)[C@H](C)CN([C@@H](C)CO)C(=O)c2cc(NC(=O)NC3CCCCC3)ccc2O1	nt	-12.7	nt	nt	nt	nt
CCCCn1c(NC(C)CC)nc2c1c(=O)[nH]c(=O)n2C (stereo not drawn)	-6.5	129.2*	-7.2	0.4	-0.1	nt
C[C@H](CO)N1C[C@H](C)[C@H](CN(C)S(C)(=O)=O)Oc2c(NC(=O)C3CCCCC3)cccc2C1=O	nt	4.1	nt	nt	nt	nt
Cc1ccc(C(=O)Nc2nc(C)c(C(=O)Nc3ccc4c(c3)CCC4)s2)cc1	-7.1	10.9	20.8*	-2.2	-84.0	-1.7
O=C1N/C(=N/N=C/c2ccco2)SC1Cc1ccccc1 (stereo not drawn)	-3.3	7.9	21.0*	1.1	-7.8	7.9
COc1ccc(S(=O)(=O)Nc2cc(C(C)C)c(O)cc2C)cc1	-3.3	nt	-2.3	1.4	0.5	nt
O=C(NC1CCCC1)c1ccc(Cl)c(S(=O)(=O)N2CCOCC2)c1	3.1	46.7*	-5.0	-0.7	-3.8	nt
COc1ccc(N(CC(=O)Nc2ccc(F)c(Cl)c2)S(=O)(=O)c2c(C)noc2C)cc1	0.0	nt	27.8*	0.0	-1.7	2.3
